Test results published in PubChem BioAssay (EPA / NIEHS).
Active and inactive are the calls of the source. How the source made its calls: active means hit-call score of the fitted dose curve at least 0.9, where 1 is the maximum; inactive means score below 0.9.

assay: ATG_TCF_b_cat_CIS: Attagene CIS-FACTORIAL HepG2 Assay for human T-Cell-Factor with beta-catenin (TCF/b-cat) (AID 2282965); details: HepG2 TCF/beta-catenin cis-reporter transcription, actives raise or lower the signal
Procedure: ATG_CIS is a cell-based, multiplexed-readout assay that uses HepG2, a human liver cell line, with measurements taken at 24 hours after chemical dosing in a 24-well plate.ATG_TCF_b_cat_CIS is one of 52 assay component(s) measured or calculated from the ATG_CIS assay. It is designed to make measurements of mRNA induction, a form of inducible reporter, as detected with fluorescence intensity signals by Reverse transcription polymerase chain reaction (RT-PCR) and Capillary electrophoresis technology.Data from the assay component ATG_TCF_b_cat_CIS was analyzed into 1 assay endpoint. This assay endpoint, ATG_TCF_b_cat_CIS, was analyzed with bidirectional fitting relative to DMSO as the negative control and baseline of activity. Using a type of inducible reporter, measures of mRNA for gain or loss-of-signal activity can be used to understand the reporter gene at the transcription factor-level as they relate to the gene TCF7 and TCF7L2 and LEF1 and TCF7L1. Furthermore, this assay endpoint can be referred to as a primary readout, because this assay has produced multiple assay endpoints where this one serves a reporter gene function. To generalize the intended target to other relatable targets, this assay endpoint is annotated to the dna binding intended target family, where the subfamily is HMG box protein.
Human liver HepG2 cells are transiently transfected with multiple reporter transcription units (MRTUs) in 6-well plates using FuGene 6 reagent (Roche; 3 ml FuGene/1 mg DNA). The MRTU constructs are regulated by a cis-regulating element (promoter). […] A major difference between the CIS and TRANS system is that in CIS activities of endogenous TFs are measured, whereas the TRANS assay evaluates changes in activities of exogenous, chimeric NR-Gal4 proteins. […] At the end of 24 hour incubation, total RNA was isolated using TriZol reagent (Invitrogen). The isolated RNA is then reverse-transcribed using oligo(dT) primer and Mo-MLV reverse transcriptase (Invitrogen) with DNAse I (Ambion) treatment for 30 min. The one-tenth of the produced cDNA was amplified by PCR using Taq DNA polymerase (Invitrogen) and two reporter sequence-specific primers. The PCR products were fluorescently labeled by primer extension with 6-arboxyfluorescein (6-FAM) 5'-labeled reporter sequence-specific primer (2 min at 95 C, 20 s at 68 C and 10 min at 72 C) and these products were digested with 5U of HpaI (New England Biolabs) for 2h at 37 C. The fragments were purified using Qiaquick PCR columns (Qiagen), analyzed on an ABI 3130xL genetic analyzer (Applied Biosystems) with peak positions identified by using a set of X-rhodamine (ROX)-labeled MapMarker1000 molecular weight standards (BioVentures). The raw capillary electrophoresis data was processed using Attagraph software (Attagene).

outcome, inactive:
C=C[Si]1(C)O[Si](C)(C=C)O[Si](C)(C=C)O[Si](C)(C=C)O1 (stereo not given)
CC(=O)O[C@H]1C[C@@H]2CC[C@@]1(C)C2(C)C
CC(C)(N=C=O)c1cccc(C(C)(C)N=C=O)c1
O=Cc1ccccc1S(=O)(=O)O
CCNCCO
OCCCCC(O)CO (stereo not given)
CCCC(=O)OCCc1ccccc1
COCCOC(=O)c1ccccc1C(=O)OCCOC
C=C(C)C(=O)OCC(CC)(COC(=O)C(=C)C)COC(=O)C(=C)C
COCCc1ccc(OCC(O)CNC(C)C)cc1 (stereo not given)
OCc1cccc(Oc2ccccc2)c1
O=C(O)CCCCCCCCCCCC(=O)O
CCCCCCCCCC(=O)OC
OC[C@H]1O[C@@H](Oc2ccc(O)cc2)[C@H](O)[C@@H](O)[C@@H]1O
CCN(CC)C(=O)N(CC)CC
IC(I)I
CCCCCCC(O)CCCCCCCCCCC(=O)O (stereo not given)
C[C@H](CCC(=O)NCC(=O)O)[C@H]1CC[C@H]2[C@@H]3[C@H](O)C[C@@H]4C[C@H](O)CC[C@]4(C)[C@H]3C[C@H](O)[C@]12C
C=C(C)[C@H]1CC=C(C)C(=O)C1
CCc1ccc(O)cc1
C#CC(C)(O)CC(C)C (stereo not given)
O=C(CS)OCCOC(=O)CS
C1CCOC1
Cc1c(C2(c3cc(Br)c(O)c(Br)c3C)OS(=O)(=O)c3ccccc32)cc(Br)c(O)c1Br
O=C1OC2(c3ccccc31)c1ccc(O)c(Br)c1Oc1c2ccc(O)c1Br
CCC1CCCCC1
COc1cc(C(C)C)ccc1C
O=C1OC(=O)c2c(Br)c(Br)c(Br)c(Br)c21
COC(=O)c1ccc(OC)cc1
CC(C)C(OC(=O)c1ccccc1)C(C)(C)COC(=O)c1ccccc1 (stereo not given)
CN(C)c1cccc(O)c1
COC(=O)c1cccnc1
COc1ccc(CCO)cc1
CC1=CC[C@@]23C[C@@H]1C(C)(C)[C@@H]2CC[C@H]3C
C[N+](C)(C)CCCCCC[N+](C)(C)C
CCCCCC(C)=O
NCC1CCCC(CN)C1 (stereo not given)
OC[C@H]1O[C@@H]2O[C@H]3[C@H](O)[C@@H](O)[C@@H](O[C@H]4[C@H](O)[C@@H](O)[C@@H](O[C@H]5[C@H](O)[C@@H](O)[C@@H](O[C@H]6[C@H](O)[C@@H](O)[C@@H](O[C@H]7[C@H](O)[C@@H](O)[C@@H](O[C@H]8[C@H](O)[C@@H](O)[C@@H](O[C@H]9[C@H](O)[C@@H](O)[C@@H](O[C@H]1[C@H](O)[C@H]2O)O[C@@H]9CO)O[C@@H]8CO)O[C@@H]7CO)O[C@@H]6CO)O[C@@H]5CO)O[C@@H]4CO)O[C@@H]3CO
CC(C)OCCO
CCCCCCOC(=O)CCC
